Data reported in ChEMBL document CHEMBL1157539, “Thousands of chemical starting points for antimalarial lead identification” (Nature, 2010).

The compounds below were run on Plasmodium falciparum (assay: GSK_TCMDC: Inhibition of Plasmodium falciparum Dd2 in whole red blood cells, using parasite LDH activity as an index of growth. Test compounds present at 2uM).
Format: functional

Q: For `CCOc1ccc(OCC(=O)Nc2nc(-c3ccc(OC)cc3)c(C)s2)cc1`, which Inhibition is on record?
A: 98%

Q: Which Inhibition does the source give for `Nc1nc(N)c2c(ccc3c2ccn3CCCC(F)(F)F)n1` here?
A: 34%

Q: With `CC(C)c1ccc(-c2nc3cc(Cl)cnc3[nH]2)cc1` as the compound, how does the Inhibition read?
A: 77%

Q: Which Inhibition does the source give for `Cc1nc(C)c(-c2ccc(Cl)cc2Cl)c(O)c1Br` here?
A: 57%

Q: How did the Inhibition turn out when `COc1ccc(C(C(=O)NC2CCN(C[C@H](O)c3ccnc4ccc(OC)cc34)CC2)N2CCN(c3ccc([N+](=O)[O-])cc3)CC2)cc1` (stereo not given in full) was run?
A: 80%

Q: For `COc1ccc(S(=O)(=O)N(CC(=O)NN=C(C)c2cccs2)c2cc(C)cc(C)c2)cc1OC`, which Inhibition is on record?
A: 43%

Q: For `C[C@H](Cc1ccc(OCCCCCCOc2ccc(C[C@@H](C)N[C@H](C)c3ccccc3)cc2)cc1)NC[C@H](O)c1cccc(Cl)c1.Cl`, which Inhibition is on record?
A: 98%

Q: For `COc1cccc(CN2CCC3(CC2)CN(C(=O)Nc2ccc(Cl)c(Cl)c2)C3)c1`, which Inhibition is on record?
A: 2%

Q: `CNC(=O)c1nc(-c2ccccc2)[nH]c1NC(C)=O` was tested. Which Inhibition did it give?
A: 0%

Q: Which Inhibition does the source give for `O=C(N[C@@H](Cc1ccccc1)C(=O)NCc1cccc2ccccc12)c1ccc(O)c(-c2ccc(Cl)c(Cl)c2)c1` here?
A: 97%

Q: How did the Inhibition turn out when `I.N=C(N)NCC=C(c1ccccc1)c1ccccc1` was run?
A: 83%

Q: With `CCCOc1ccc2ccccc2c1CNCCCCCCNCc1c(OCCC)ccc2ccccc12.CS(=O)(=O)O` as the compound, how does the Inhibition read?
A: 90%

Q: For `COc1ccc(NC(=O)[C@H](Cc2ccccc2)Nc2cc(C)nc(NCCc3ccccc3OC)n2)cc1.O=C(O)C(F)(F)F`, which Inhibition is on record?
A: 83%

Q: With `Cc1sc(C)c(CNCCCNc2cc(=O)c3ccccc3[nH]2)c1Br.Cl` as the compound, how does the Inhibition read?
A: 15%

Q: For `Cc1cccc2nc(-c3ccc(-c4ccc(CN5CCN(CC6CCCN(C)C6)CC5)cc4)s3)[nH]c12.O=C(O)C(F)(F)F` (stereo not given), which Inhibition is on record?
A: 99%

Q: Which Inhibition does the source give for `COc1ccc(-c2ccc(NC(=O)c3ccc(C#N)cc3)cc2)cc1CN1CCCC1.O=C(O)C(F)(F)F` here?
A: 51%

Q: For `CC(C)(C)c1nn(-c2ccccc2)c2[nH]c(=O)c(CNCCc3ccccc3)cc12`, which Inhibition is on record?
A: 90%

Q: How did the Inhibition turn out when `COc1cc(NCC(CN)Cc2ccc3c(c2)OCO3)nc2ccccc12.Cl` (stereo not given) was run?
A: 6%

Q: `Cc1cccc2nc(-c3ccc(-c4cccc(NC(=O)Cc5c[nH]cn5)c4)cc3)[nH]c12` was tested. Which Inhibition did it give?
A: 21%

Q: How did the Inhibition turn out when `Cc1c(Cn2nc(Cl)c(N3CCNCC3)cc2=O)cccc1NC(=O)Nc1ccc(-c2ccccc2)cc1.O=C(O)C(F)(F)F` was run?
A: 29%

Q: How did the Inhibition turn out when `Cc1cc(N(C)C)nc(Nc2ccc(NC(=O)CCc3ccccc3)cc2)n1` was run?
A: 84%

Q: With `COc1ccc(-c2ccc(NC(=O)c3ccc(Cl)cc3)cc2)cc1CN(C)CCO.O=C(O)C(F)(F)F` as the compound, how does the Inhibition read?
A: 43%

Q: Which Inhibition does the source give for `COc1ccc2nccc(N3CCC(NCc4ccc5c(n4)NC(=O)CS5)CC3)c2n1` here?
A: 63%

Q: How did the Inhibition turn out when `CC[C@H](NC(=O)c1c(CN2CCC(N3CCCCC3)CC2)c(-c2ccccc2)nc2c(Cl)c(O)ccc12)c1ccccc1.Cl` was run?
A: 66%

Q: With `CCn1c2ccccc2c2cc(C=NN=c3cc(C)[nH]c4ccccc34)ccc21` as the compound, how does the Inhibition read?
A: 97%

Q: For `COc1ccc(Nc2nccc(NCCNC(=O)Nc3ccccc3F)n2)cc1`, which Inhibition is on record?
A: 4%

Q: `CS(=O)(=O)c1ccc(CCNCc2ccc(-c3ccc(CN(C(=O)C4CCCC4)C4CCN(Cc5ccccc5)CC4)cc3)nc2)cc1.O=C(O)C(F)(F)F` was tested. Which Inhibition did it give?
A: 20%

Q: How did the Inhibition turn out when `CNC(=O)c1cc(NCCCNCc2ccc(Cl)c(C(F)(F)F)c2)nc2ccccc12.Cl` was run?
A: 7%

Q: Which Inhibition does the source give for `COc1ccc(NC(=O)/C=C/c2ccccc2Cl)cc1OCCN1CCC(NCc2ccccc2)CC1` here?
A: 100%

Q: With `CNCCNCc1cccc(-c2ccc(-c3nc4cccc(C)c4[nH]3)s2)c1.O=C(O)C(F)(F)F` as the compound, how does the Inhibition read?
A: 8%

Q: With `COc1ccccc1N1CCN(CCCCN(C(=O)Nc2cccc(Cl)c2)C(=O)Nc2cccc(Cl)c2)CC1.Cl` as the compound, how does the Inhibition read?
A: 65%

Q: How did the Inhibition turn out when `N#Cc1ccc(CN2CCC(Oc3ccc(NC(=O)c4cccs4)cc3Cl)CC2)cc1.O=C(O)C(F)(F)F` was run?
A: 96%

Q: `N#Cc1ccc(C(=O)Nc2cccc(-c3ccc(CN4CCCC4)cc3)c2)cc1.O=C(O)C(F)(F)F` was tested. Which Inhibition did it give?
A: 0%

Q: How did the Inhibition turn out when `O=C(Nc1ccc(OC2CCN(Cc3ccc(F)cc3)C2)c(Cl)c1)c1ccoc1.O=C(O)C(F)(F)F` (stereo not given) was run?
A: 90%

Q: `Cl.FC(F)(F)c1ccc2c(NCCc3ccccc3)ccnc2c1` was tested. Which Inhibition did it give?
A: 9%

Q: `CSc1ccc(NC(=O)Nc2cc(C)nc3ccccc23)cc1Br` was tested. Which Inhibition did it give?
A: 66%

Q: For `O=C(Nc1cc(Cl)cc(Cl)c1)N[C@H]1CCN(CCCCCNC(=O)C2CC2c2ccc(Cl)c(Cl)c2)C1` (stereo not given in full), which Inhibition is on record?
A: 0%

Q: With `Cc1ccccc1CN1CCCN(Cc2ccc(C(=O)Nc3ccc(C(C)(C)C)cc3)cc2)CC1.O=C(O)C(F)(F)F` as the compound, how does the Inhibition read?
A: 5%

Q: Which Inhibition does the source give for `c1ccc(C23NC(=Nc4nc5ccccc5[nH]4)NC2(c2ccccc2)NC(=Nc2nc4ccccc4[nH]2)N3)cc1` (stereo not given) here?
A: 89%

Q: How did the Inhibition turn out when `O=C(/C=C/c1ccc(Cl)c(Cl)c1)NCCCCCN1CCC(NC(=O)Nc2ccccc2F)CC1` was run?
A: 25%
